Data on 12 compounds can be found in PubChem BioAssay (Tox21).

The nature of experiment [1]: qHTS assay to identify small molecule antagonists of the glucocorticoid receptor (GR) signaling pathway - cell viability counter screen (AID 720693; further: nearly all actives have a fitted effect of over 55% in size). (Quantitative high-throughput screening tests each substance at several concentrations.)
The nature of experiment [2]: qHTS assay for identifying genotoxic compounds that show differential cytotoxicity against isogenic chicken DT40 cell lines with known DNA damage response pathways - Rev3 mutant cell line (AID 743014). Further: nearly all actives have a fitted effect of over 55% in size. Further: potency means the concentration at half of the fitted maximal effect.
Experiment [3] in a line: qHTS assay to identify small molecule antagonists of the androgen receptor (AR) signaling pathway - cell viability counter screen (AID 743033; further: nearly all actives have a fitted effect of over 45% in size).
The nature of experiment [4]: qHTS assay to identify small molecule antagonists of the androgen receptor (AR) signaling pathway using the MDA cell line - cell viability counter screen (AID 743041; further: nearly all actives have a fitted effect of over 45% in size). In short, it runs like this: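 Viability counter screen run alongside the AR antagonist reporter: cells seeded 5 h before compound, R1881 added, 16 h incubation at 37C without CO2, fluorescent CellTiter-Fluor signal quantified.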

The nature of experiment [5]: qHTS assay to identify small molecule antagonists of the thyroid receptor (TR) signaling pathway - cell viability counter screen (AID 743064). Further: nearly all actives have a fitted effect of over 50% in size. Put shortly: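 Viability of T3-stimulated (1 nM final) GH3.TRE-Luc cells is measured by CellTiter-Fluor fluorescence after 23.5 h compound exposure at 37 °C plus 30 min reagent incubation.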
The subject of experiment [6] is thyroid hormone receptor (rat, GH3 cells). The experiment can be described thus: qHTS assay to identify small molecule agonists of the thyroid receptor (TR) signaling pathway (AID 743066; calls by dose curve).
Experiment [7] concerns the target Estrogen receptor (Homo sapiens) (UniProt P03372). The experiment can be described thus: qHTS assay to identify small molecule antagonists of the estrogen receptor alpha (ER-alpha) signaling pathway (AID 743069; active means well fitted curve in the direction sought with a large enough effect in the signal ratio in the repeat runs, not every such curve was filed as active; the % refers to the signal ratio). In short, it runs like this: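 Estradiol-stimulated ER-alpha-UAS-bla HEK293 cells, 18 hr compound exposure at 37C. LiveBLAzer B/G substrate, 2 hr RT, fluorescence read.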

The nature of experiment [8]: qHTS assay to identify small molecule antagonists of the estrogen receptor alpha (ER-alpha) signaling pathway - cell viability counter screen (AID 743074; calls by dose curve;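 further: HEK293 cells carrying ER-alpha-UAS-bla reporter stimulated with 17beta-estradiol; nearly all actives have a fitted effect of over 45% in size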).
Experiment [9] addresses Estrogen receptor (Homo sapiens) (UniProt P03372). The experiment can be described thus: qHTS assay to identify small molecule agonists of the estrogen receptor alpha (ER-alpha) signaling pathway (AID 743075; calls by dose curve;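 further: HEK293 GripTite cells with ER-alpha and UAS-driven beta-lactamase reporter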).
Experiment [10] has the same target. The experiment can be described thus: qHTS assay to identify small molecule agonists of the estrogen receptor alpha (ER-alpha) signaling pathway using the BG1 cell line (AID 743079). Further: nearly all actives have a fitted effect of over 20% in size.
Experiment [11] is described as follows: qHTS assay to identify small molecule antagonists of the estrogen receptor alpha (ER-alpha) signaling pathway using the BG1 cell line (AID 743080; calls by dose curve;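 further: BG1 cells stimulated with 17beta-estradiol alongside compound; series mostly up to about 70 µM; nearly all actives have a fitted effect of over 25% in size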). Put shortly: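 After 5 days in phenol-red-free 10% charcoal-stripped FBS medium, BG1-Luc-4E2 cells were seeded, left 24 h at 37 C, co-treated with compounds and 17beta-estradiol for 21.5 h, then assayed for viability and luciferase.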

A short description of experiment [12]: qHTS assay to identify small molecule antagonists of the estrogen receptor alpha (ER-alpha) signaling pathway using the BG1 cell line - cell viability counter screen (AID 743081).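 Further: compound given together with 17beta-estradiol as the ER stimulus; series mostly up to about 70 µM; nearly all actives have a fitted effect of over 45% in size.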
For experiment [13], the target named is Aromatase (Homo sapiens) (UniProt P11511). The experiment in a line: qHTS assay to identify aromatase inhibitors (AID 743083). Further: series mostly up to about 70 µM; nearly all actives have a fitted effect of over 55% in size.
Aromatase (Homo sapiens), sequence (P11511 whole entry, looked up): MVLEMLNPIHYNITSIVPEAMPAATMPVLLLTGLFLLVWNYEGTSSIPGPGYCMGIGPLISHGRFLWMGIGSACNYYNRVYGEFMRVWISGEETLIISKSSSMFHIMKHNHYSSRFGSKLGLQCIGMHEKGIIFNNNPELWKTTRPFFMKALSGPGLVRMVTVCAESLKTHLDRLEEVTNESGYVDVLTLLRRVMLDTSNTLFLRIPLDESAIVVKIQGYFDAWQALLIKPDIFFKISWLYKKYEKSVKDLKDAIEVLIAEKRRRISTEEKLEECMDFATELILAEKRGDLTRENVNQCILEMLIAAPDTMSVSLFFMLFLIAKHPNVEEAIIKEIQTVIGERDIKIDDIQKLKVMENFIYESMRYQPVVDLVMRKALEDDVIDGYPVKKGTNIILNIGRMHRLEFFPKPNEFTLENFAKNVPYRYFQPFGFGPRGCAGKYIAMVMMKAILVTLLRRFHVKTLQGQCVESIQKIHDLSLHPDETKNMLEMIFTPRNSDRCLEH
A short description of experiment [14]: qHTS assay for identifying genotoxic compounds that show differential cytotoxicity against isogenic chicken DT40 cell lines with known DNA damage response pathways - Rad54/Ku70 mutant cell line (AID 743015). Further: nearly all actives have a fitted effect of over 60% in size.
Experiment [15] addresses Androgen receptor (Homo sapiens) (UniProt P10275). The experiment in a line: qHTS assay to identify small molecule antagonists of the androgen receptor (AR) signaling pathway (AID 743035; active means well fitted inhibition curve with a large enough effect in the signal ratio in the repeat runs, not every such curve was filed as active; the % refers to the signal ratio). Put shortly:
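Fluorescence from a beta-lactamase FRET substrate (LiveBLAzer B/G, 2 h, room temperature) measured inhibition of R1881-stimulated signaling in GeneBLAzer AR-UAS-bla HEK293 cells exposed to compound for 16 h at 37C.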

Experiment [16] has the same target. The experiment can be described thus: qHTS assay to identify small molecule agonists of the androgen receptor (AR) signaling pathway (AID 743036; active means well fitted activation curve with a large enough effect in the signal ratio in the repeat runs, with a control signal flat, not every such curve was filed as active; the % refers to the signal ratio). Put shortly:
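Screening used 2,000 AR-bla HEK293 cells per well, treated 16 h at 37C with test compounds in DMSO alongside positive and DMSO-only controls; beta-lactamase activity was then read by LiveBLAzer B/G FRET fluorescence after 2 h at room temperature.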

Experiment [17] shares this target. The experiment can be described thus: qHTS assay to identify small molecule agonists of the androgen receptor (AR) signaling pathway using the MDA cell line (AID 743040; further: nearly all actives have a fitted effect of over 20% in size). Put shortly: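 Luminescence from ONE-Glo, read after 30 min at room temperature, reflects MMTV-driven luciferase in MDA-kb2 cells (AR- and GR-responsive). Treatment lasted 16 h at 37C, 0% CO2.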

For experiment [18] the target is unchanged. The experiment can be described thus: qHTS assay to identify small molecule antagonists of the androgen receptor (AR) signaling pathway using the MDA cell line (AID 743042; further: nearly all actives have a fitted effect of over 55% in size). In short, it runs like this: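 MDA-kb2 cells (human breast carcinoma, stably carrying an MMTV-luciferase reporter responsive to AR and GR) were plated at 3,000 cells/well and preincubated 5 hr at 37C, then given compound plus R1881 agonist for 16 h. ONE-Glo luminescence was read.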

Experiment [19] is described as follows: qHTS assay to identify small molecule antagonists of the thyroid receptor (TR) signaling pathway (AID 743065). In short, it runs like this:
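GH3.TRE-Luc rat pituitary cells carrying two TR response elements driving luciferase were plated for 4 h, given compound plus 1 nM T3 (final), and incubated 23.5 h at 37 C. ONE-Glo luminescence measured reporter inhibition; CellTiter-Fluor fluorescence tracked cytotoxicity.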

Experiment [20] in a line: qHTS assay for identifying genotoxic compounds that show differential cytotoxicity against isogenic chicken DT40 cell lines with known DNA damage response pathways - wild type cell line (AID 743012). Further: potency means the concentration at half of the fitted maximal effect; nearly all actives have a fitted effect of over 60% in size. Put shortly:
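Wild type DT40, 300 cells/well, ~0.5 h settle at 37 C/5% CO2; compounds in DMSO added by pintool; 40 h at 37 C/5% CO2; CellTiter-Glo, 30 min RT; luminescence.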

Molecules are shown by their SMILES. Inconclusive results are not listed. The source made the active and inactive calls. Unless noted, the call rests on the fitted dose curve; in most records, active means well fitted curve in the direction sought with a large enough effect in the repeat runs; inconclusive means weak or mixed curves; inactive means no such curve, though single readings can be large; an effect the other way counts as inactive or inconclusive.

Estrogen receptor (Homo sapiens), sequence (P03372 whole entry, looked up): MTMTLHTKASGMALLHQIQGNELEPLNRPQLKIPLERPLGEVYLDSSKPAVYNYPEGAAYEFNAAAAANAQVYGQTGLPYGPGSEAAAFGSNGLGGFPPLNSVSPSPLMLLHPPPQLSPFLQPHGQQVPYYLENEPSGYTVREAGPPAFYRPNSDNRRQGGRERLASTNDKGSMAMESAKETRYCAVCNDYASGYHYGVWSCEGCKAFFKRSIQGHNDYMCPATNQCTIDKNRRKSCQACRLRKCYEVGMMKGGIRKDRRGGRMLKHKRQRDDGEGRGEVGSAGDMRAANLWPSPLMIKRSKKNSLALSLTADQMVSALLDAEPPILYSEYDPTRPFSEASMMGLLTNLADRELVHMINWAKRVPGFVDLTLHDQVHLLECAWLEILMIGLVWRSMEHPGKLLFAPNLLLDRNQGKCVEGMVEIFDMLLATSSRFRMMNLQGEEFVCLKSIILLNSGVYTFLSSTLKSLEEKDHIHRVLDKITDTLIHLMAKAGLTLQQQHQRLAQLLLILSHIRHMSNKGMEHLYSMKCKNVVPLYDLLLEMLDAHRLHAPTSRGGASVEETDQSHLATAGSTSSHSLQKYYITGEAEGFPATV
Androgen receptor (Homo sapiens), sequence (P10275 whole entry, looked up): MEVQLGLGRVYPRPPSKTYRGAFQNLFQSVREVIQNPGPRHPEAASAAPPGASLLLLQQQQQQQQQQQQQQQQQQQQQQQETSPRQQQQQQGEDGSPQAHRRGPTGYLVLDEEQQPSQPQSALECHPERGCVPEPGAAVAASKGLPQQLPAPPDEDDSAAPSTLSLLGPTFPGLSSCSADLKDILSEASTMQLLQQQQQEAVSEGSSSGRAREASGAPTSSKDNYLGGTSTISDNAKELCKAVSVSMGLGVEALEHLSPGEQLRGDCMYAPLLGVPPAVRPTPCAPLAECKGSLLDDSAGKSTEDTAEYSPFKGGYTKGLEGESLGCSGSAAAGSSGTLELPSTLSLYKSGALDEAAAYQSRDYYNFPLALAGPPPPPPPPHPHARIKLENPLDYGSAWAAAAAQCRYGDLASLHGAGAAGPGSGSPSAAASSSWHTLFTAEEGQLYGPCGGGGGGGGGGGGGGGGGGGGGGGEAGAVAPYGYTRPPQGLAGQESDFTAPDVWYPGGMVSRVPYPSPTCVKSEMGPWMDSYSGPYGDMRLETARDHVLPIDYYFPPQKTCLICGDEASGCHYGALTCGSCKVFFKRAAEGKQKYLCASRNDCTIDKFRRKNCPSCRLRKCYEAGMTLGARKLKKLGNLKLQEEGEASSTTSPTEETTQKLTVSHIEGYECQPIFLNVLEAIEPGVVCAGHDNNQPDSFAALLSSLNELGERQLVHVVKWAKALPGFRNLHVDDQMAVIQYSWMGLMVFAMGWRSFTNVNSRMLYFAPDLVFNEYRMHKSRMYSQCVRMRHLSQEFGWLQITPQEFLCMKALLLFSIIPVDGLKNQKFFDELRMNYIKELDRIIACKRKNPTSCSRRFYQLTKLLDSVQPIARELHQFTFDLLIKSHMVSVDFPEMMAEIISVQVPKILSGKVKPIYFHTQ

As for `O=c1oc2c(O)c(O)cc3c(=O)oc4c(O)c(O)cc1c4c23`, the compound was called inactive in experiment [1], in experiment [3], in experiment [6], in experiment [9] and in [11]. For the same compound, the Potency entry in experiment [2], in experiment [4], in experiment [5], in [7], in experiment [8] and in experiment [10] was “inactive” each time. The Potency entry in experiment [12] and in [13] was “inactive” each time.

In the case of `COC(C)CCO` (stereo not given), the outcome in [1], in experiment [3], in experiment [16], in [18] and in experiment [6] was inactive. The Potency result in experiment [2], in experiment [14], in experiment [15], in experiment [17], in experiment [4] and in [5] was “inactive” throughout. Besides, the Potency result in [19], in experiment [8], in experiment [12] and in [13] was “inactive” in each case.

Regarding `CCCCCCCCc1ccc(S(=O)(=O)O)cc1`, the result in [1], in [3] and in [6] was inactive. The Potency entry in [14], in experiment [4], in experiment [5], in [19], in experiment [12] and in [13] was “inactive” throughout.

Regarding `COc1nc(C)nc(NC(=O)NS(=O)(=O)c2ccccc2OCCCl)n1`, the compound was classed as inactive in [1], in [3], in [6], in experiment [9] and in experiment [11]. Besides, the Potency entry in experiment [2], in experiment [5], in experiment [19], in experiment [7], in [8] and in [12] was “inactive” in each case. Moreover, the Potency entry in experiment [13] is “inactive”.

As to `COC(=O)c1ccc2cc(C(=O)OC)ccc2c1`, the compound was classed as inactive in experiment [1], in experiment [3], in [6], in experiment [9] and in experiment [11]. Also, the Potency result in experiment [14], in [4], in [5], in experiment [19], in [7] and in [8] was “inactive” in each case. Also, the Potency result in experiment [10], in [12] and in experiment [13] was “inactive” each time.

For the compound `FC(F)(F)C(F)(F)C(F)(F)C(F)(F)C(F)(F)C(F)(F)C(F)(F)C(F)(F)Br`, the call in experiment [1], in [6], in [9] and in experiment [11] was inactive. For the same compound, the Potency result in [2], in experiment [14], in [4], in experiment [19], in experiment [7] and in experiment [8] was “inactive” throughout. Further, the Potency entry in experiment [10], in experiment [12] and in experiment [13] was “inactive” throughout.

Take `CCOC(=O)NCCC[Si](OCC)(OCC)OCC`: the outcome in experiment [1], in [3], in experiment [6], in [9] and in experiment [11] was inactive. Also, the Potency result in [2], in [14], in experiment [4], in experiment [5], in experiment [19] and in [7] was “inactive” each time. The Potency result in experiment [8], in experiment [10], in [12] and in experiment [13] was “inactive” each time.

Turning to `CCC1(C)NC(=O)NC1=O` (stereo not given), the compound was called inactive in experiment [1], in experiment [3] and in experiment [6]. In addition, the Potency entry in experiment [2], in [14], in [4], in experiment [5], in [19] and in experiment [12] was “inactive” throughout. Further, the Potency entry in experiment [13] is “inactive”.

In the case of `COC(=O)c1ccc(OC)cc1`, the result in experiment [1], in experiment [3] and in experiment [6] was inactive. In addition, the Potency entry in experiment [2], in experiment [14], in [4], in experiment [19], in experiment [8] and in experiment [12] was “inactive” each time. The Potency result in experiment [13] was “inactive”.

As to `CC(C)=CCC[C@](C)(O)[C@@H]1CC=C(C)CC1`, the result in experiment [1], in experiment [3] and in [6] was inactive. Further, the Potency entry in experiment [2], in experiment [14], in experiment [4], in [19], in [12] and in experiment [13] was “inactive” in each case.

For `CC(C)=CCCC(C)CCOC=O` (stereo not given), the compound was called inactive in [1] and in [3]. Further, the Potency in experiment [2] was 27.3 µM (active). The Potency entry in [4], in experiment [5], in experiment [19], in [8] and in experiment [12] was “inactive” each time.

On to `CC(C)NC[C@@H](O)COc1cccc2ccccc12`, for which the compound was called inactive in experiment [1] and in experiment [6]. Also, in experiment [20], the Potency is 26.6 µM (active). The Potency result in [4], in [8], in experiment [12] and in experiment [13] was “inactive” each time.
